# 12-LOX inh: ALOX12 (human) lipoxygenase inhibition; P18054; purified 12hLO, xylenol orange hydroperoxide absorbance; Potency, µM (titrated, usually from 108 µM), without a hit: top-dose activity change, negative = inhibition, usual class: inhibitors; actives 1.1% (n = 580,000); also: potency is read from the fitted curve at half-maximal effect
# Target sequence (P18054 whole entry, looked up): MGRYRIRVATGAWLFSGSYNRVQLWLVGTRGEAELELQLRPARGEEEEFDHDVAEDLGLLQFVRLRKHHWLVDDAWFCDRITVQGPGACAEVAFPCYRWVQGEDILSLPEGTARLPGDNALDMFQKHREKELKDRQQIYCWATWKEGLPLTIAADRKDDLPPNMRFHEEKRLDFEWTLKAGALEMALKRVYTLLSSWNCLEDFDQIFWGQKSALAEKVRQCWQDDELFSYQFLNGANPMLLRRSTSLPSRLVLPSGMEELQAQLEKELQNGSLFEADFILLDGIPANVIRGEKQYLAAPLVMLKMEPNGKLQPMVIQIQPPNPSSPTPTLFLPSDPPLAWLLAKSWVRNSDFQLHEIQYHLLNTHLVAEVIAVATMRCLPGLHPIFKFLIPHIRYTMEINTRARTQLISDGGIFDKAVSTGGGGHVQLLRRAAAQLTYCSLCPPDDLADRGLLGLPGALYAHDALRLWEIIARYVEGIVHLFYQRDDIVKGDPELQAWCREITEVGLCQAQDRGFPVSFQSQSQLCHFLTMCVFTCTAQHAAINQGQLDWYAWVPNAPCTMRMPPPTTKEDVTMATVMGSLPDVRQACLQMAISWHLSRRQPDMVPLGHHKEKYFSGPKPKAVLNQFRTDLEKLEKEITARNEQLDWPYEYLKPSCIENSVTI
#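 Purified human 12hLO at 150 nM in 25 mM Hepes, 0.01% Triton X-100, pH 7.0, preincubated 15 min at room temperature with compound. Reaction started with 40 uM arachidonic acid, 30 min at room temperature. Hydroperoxide measured by Fe-xylenol orange, 573/405 nm absorbance ratio.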
# IL1B secr inh: inhibitors of inflammasome signaling (IL-1 beta secretion); THP-1 LPS/ATP IL-1B secretion, AlphaLISA, 16 h; stronger effect = lower value; activity change, % at 57.5 µM; actives 4.7% (n = 360,000); in the data active = activity change below about -50%; inconclusive = mostly about -30% to -49%
#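 THP-1 cells pretreated 1 hr with compounds (up to 57.5 uM final), then stimulated with LPS (250 ng/mL final) plus ATP (1.25 mM final); secreted IL-1B measured by AlphaLISA after 16 hr, decreased signal indicating inhibition.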
# HT1080-NT tox: kills 2HG-producing HT-1080-NT fibrosarcoma cells. Potency, µM (doses to about 46.1 µM), for inactives: top-dose activity, negative = less viability, most hits filed as cytotoxic. AID 686970. HT-1080-NT fibrosarcoma viability, CellTiter-Glo ATP luminescence, 48 h. actives 1.6% (n = 360,000);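 also: NT is the 2HG producing partner of a matched IDH1 knockdown line; potency is read from the fitted curve at half-maximal effect; 0% = DMSO-treated cells and -100% = media-only wells without cells; nearly all actives have a fitted effect of over 55% in size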
#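 Viability of the 2HG-overproducing fibrosarcoma line after 48 hours of compound exposure at 37 degrees C was determined by luminescence with CellTiter-Glo, and concentration-effect curves were then fitted and categorized.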
# HT1080 IDH1KD tx: kills HT-1080 cells with IDH1 knockdown; HT-1080 IDH1 knockdown viability, ATP luminescence, 48 h; Potency, µM (highest dose often 46.1 µM), for the others: at the highest dose activity, negative = toxicity, hits mostly cytotoxic; actives 2% (n = 360,000); AID 686971;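 also: potency is read from the fitted curve at half-maximal effect; 0% = DMSO wells and -100% = cell-free medium wells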
#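 % activity derives from luminescence (CellTiter-Glo), normalised to DMSO and no-cell wells. HT-1080-IDH1KD cells, 750/well, had 48 h compound exposure at 37 °C.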
# DT40 TDP1 CPT: growth inhibition of DT40 Tdp1-/-;hTDP1 cells with camptothecin (screen for TDP1 inhibitors); actives 12% (n = 420,000); AID 686979; Potency, µM (doses to about 46.2 µM), inactives show top-dose activity change, negative = growth inhibition, most hits filed as inhibitors; chicken DT40 Tdp1-/-;hTDP1 cells + 20 nM CPT, ATP luminescence, 48 h; also: potency is read from the fitted curve at half-maximal effect; nearly all actives have a fitted effect of over 55% in size
#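 Cell growth measured by CellTiter-Glo luminescence after a minimum 48 h, 37 C compound exposure with 20 nM CPT in Tdp1-knockout DT40 cells stably expressing hTDP1, seeded 400/well; qHTS titration format.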
# TDP1 cell noCPT: qHTS for Inhibitors of human tyrosyl-DNA phosphodiesterase 1 (TDP1): qHTS in cells in absence of CPT | DT40 Tdp1-/- hTDP1 cells, no CPT, ATP luminescence, 48 h | Potency, µM (titrated, usually from 46.2 µM), for the others: at the top dose activity change, negative = growth inhibition, hits mostly inhibitors | actives 15% (n = 420,000); also: potency is read from the fitted curve at half-maximal effect; nearly all actives have a fitted effect of over 55% in size
#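 Camptothecin absent (DMSO only). Human TDP1-complemented DT40 knockout cells, 400 cells/well, 37 °C for minimum 48 hr; ATP measured via CellTiter-Glo, 30 min dark incubation, luminescence.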
# * hit, by the source's call; i = inactive; ? = inconclusive; · = not tested or not shown; [ ] = dose if it differs, or a comment. The full list was thinned out, with hits kept by preference. Unless noted, calls follow the shape of the dose curve; as a rule, active = well fitted curve in the direction sought with a large enough effect; inconclusive = small, poorly fitted or top-dose-only effect, or another doubt; inactive = no such curve, though single readings can be large; an effect the other way counts as inactive or inconclusive. Unless noted, % is scaled to controls: 0 for no effect and ±100 for the full control effect.
SMILES,12-LOX inh,IL1B secr inh,HT1080-NT tox,HT1080 IDH1KD tx,DT40 TDP1 CPT,TDP1 cell noCPT
Cc1cc2oc(=O)cc(CN3CCN(Cc4ccc5c(c4)OCO5)CC3)c2cc1C,?,10.8,-2.4%,-2.9%,?,?
CCn1cc(C(=O)NC(C)C)c(=O)c2cc(F)c(N3CCN(C(=O)c4ccco4)CC3)cc21,-7.4%,-7.2,-15.7%,-5.8%,?,18.4µM*
COC(=O)C1=C(C)N(c2cc(Cl)cc(Cl)c2)C(=O)C1,?,-27.0,20.6µM*,?,7.31µM*,8.2µM*
CC(C)C[C@H]1CNC(=S)N1CC1CCCN1C[C@H](Cc1ccccc1)N1C[C@H](Cc2ccc(O)cc2)N(CC2CCCCC2)C1=S (some centres undefined),?,?,-27.0%,?,?,?
CC(C)C(=O)Nc1ccc(C(=O)c2ccccc2)cc1,0.0%,-22.3,6.0%,2.5%,18.4µM*,20.6µM*
Cc1ccc(Nc2nc(NCCO)c3ccccc3n2)cc1C,?,-99.5*,23.1µM*,23.1µM*,?,16.4µM*
Cc1ccc(NC(=O)CN2C(=O)CSc3ccc(S(=O)(=O)N4CCCCC4)cc32)cc1,-5.2%,-88.6*,-2.8%,?,?,-12.7%
CC1(C(=O)NCc2ccccc2)Cc2c(-c3ccc(C(N)=O)cc3)ccnc2O1 (centres undefined),-2.9%,44.2,?,1.46µM*,1.64µM*,2.06µM*
Cc1cccc(NC(=O)Cn2c(=O)nc(-c3ccccc3)c3ccccc32)c1C,-25.7%,·,·,·,?,20.6µM*
CCc1cccc(C)c1NC(=O)NCC(O)c1ccccc1 (centres undefined),8.2%,·,·,·,·,·
NNC(=O)c1ccc(COc2ccc3ccccc3c2)cc1,3.5%,33.0,?,-17.2%,?,20.6µM*
CCc1c(C)nc2cc(-c3ccc(OC)c(OC)c3)nn2c1NCC1CC1,-10.6%,-94.4*,-10.5%,-15.1%,13µM*,16.4µM*
O=C(Nc1ccc(Cl)c(S(=O)(=O)Nc2ccccc2Cl)c1)c1cccs1,-10.1%,-93.1*,?,?,-12.6%,?
CCOC(=O)Cn1nnnc1CN(Cc1ccc(OC)cc1)Cc1cc2cc(C)cc(C)c2[nH]c1=O,2.5%,0.0,-1.3%,-4.3%,23.1µM*,25.9µM*
OC(COC(c1ccc(Cl)cc1)c1ccc(Cl)cc1)CN1CCc2ccccc2C1 (centres undefined),?,-79.5*,20.6µM*,?,?,?
Cc1ccn2c(NC3CCCCC3)c(C(C)C)nc2c1,?,-2.2,1.7%,2.3%,-21.5%,-14.1%
CCOC(=O)C1CCN(C(=O)c2cc3c(s2)-c2ccccc2OC3)CC1,111.6%,22.3,-11.9%,-11.1%,14.6µM*,?
Cc1nc(NC(=O)c2cccc(OCc3ccccc3)c2)ccc1Br,-15.0%,·,·,·,·,·
COc1ccc(C(=O)N2CC(Oc3ccccc3-c3nc(-c4cnccn4)no3)C2)cn1,-8.2%,·,·,·,·,·
Cc1cccc(NC(=O)CCc2ccccc2)c1,-2.7%,-14.1,19.1%,2.1%,-12.5%,-3.0%
COc1ccc(CN[C@H]2[C@H](O)[C@@H](N3CCN(C)CC3)[C@@H]3OC[C@H]2O3)cc1,113.2%[176 µM],·,·,·,·,·
CCC(=O)C1=C(O)C(c2cccc(Oc3ccccc3)c2)CCC1=O (centres undefined),-10.0%,0.0,-0.5%,-5.4%,20.6µM*,9.2µM*
O=C(Cc1n[nH]c(=O)c2ccccc12)OCC(=O)c1ccc(F)cc1,17.2%,8.5,-0.5%,8.4%,-1.0%,-5.5%
Cc1cccc(C)c1NC(=O)C(c1ccccc1F)n1c(=O)c(-c2ccco2)nc2ccccc21 (centres undefined),?,-11.2,-9.7%,1.2%,?,20.6µM*
Cc1cc2ccccc2n1CC(=O)N1CCN(CC(=O)N2CCCC2)CC1,-1.5%,·,·,·,·,·
SMILES,12-LOX inh,IL1B secr inh,HT1080-NT tox,HT1080 IDH1KD tx,DT40 TDP1 CPT,TDP1 cell noCPT
CCn1ccc(=N)cc1,0.0%,12.3,7.1%,7.1%,-18.4%,4.3%
O=C(O)c1cccc(COc2ccc(Br)cc2)c1,-21.1%,·,·,·,·,·
COc1ccc2c(c1)c(C(=O)O)c(C)n2-c1ccc(I)cc1,-7.9%,·,·,·,·,·
CC(NC(=O)c1nccnc1N)c1ccc(F)c(F)c1 (centres undefined),11.5%,·,·,·,·,·
O=C(Nc1c(NC2CCCCC2)c2ccccc2oc1=O)c1ccccc1Cl,6.1%,·,·,·,·,·
COc1ccc(O[C@H]2COCCN(C(=O)c3cccc(F)c3)C2)cc1,39.9%[176 µM],·,·,·,·,·
CCN1C(=O)/C(=C\c2ccc(-c3cccc(C(=O)OC)c3)o2)SC1=Nc1ccc(C(=O)O)cc1,50.1µM*,·,·,·,·,·
O=C(CSc1nc2ccccc2nc1Cc1ccc(Cl)cc1)N1CCN(c2ccccc2F)CC1,-9.6%,·,·,·,16.4µM*,20.6µM*
O=C(Nc1ccccc1)Nc1nnc(C2CCCC2)s1,-0.5%,·,·,·,·,·
NC(=O)CC(c1ccccc1)c1ccc2c(c1)OCO2 (centres undefined),13.6%,-4.9,13.3%,5.2%,-1.3%,6.0%
COc1cncc(Nc2cnc3ccc(-c4ccc(F)cc4)nn23)c1,51.8%[176 µM],·,·,·,·,·
CCc1ccc(-c2cc(C(F)(F)F)on2)cc1S(=O)(=O)NCc1ccccc1,-15.7%,·,·,·,·,·
COc1ccc(-c2cc(C(=O)OC(C)C)c3ccccc3n2)cc1,-13.9%,·,·,·,·,·
Cc1ccc(C2CCCN2S(=O)(=O)c2ccccc2)cc1 (centres undefined),8.7%,·,·,·,·,·
c1cn2c(NC3CCCCC3)c(-c3ccc(N4CCOCC4)cc3)nc2cn1,-26.4%,·,·,·,·,·
COc1ccc(CNC(=O)Cn2c(=O)nc(-c3ccccc3)c3ccccc32)cc1OC,-20.5%,·,·,·,?,16.4µM*
CCSc1nc(COC(=O)NC)c(COC(=O)NC)n1C,-0.6%,0.0,17.5%,1.2%,2.31µM*,5.17µM*
COCCCNC(=O)C1CCN(Cc2cc3ccccc3n2Cc2ccccc2C)CC1,-22.3%,·,·,·,?,?
Cc1ccc(C2c3c(-c4ccccc4O)n[nH]c3C(=O)N2CCCO)cc1 (centres undefined),-17.2%,·,·,·,18.4µM*,29.1µM*
Cc1cc(NC(=O)c2ccc3c(c2)C(=O)N(C2CCCCC2)C3=O)no1,0.0%,11.7,15.2%,21.8%,?,14.6µM*

# Screens (PubChem)
